Source: ChEMBL document CHEMBL4513216, “Probing the Open Global Health Chemical Diversity Library for Multistage-Active Starting Points for Next-Generation Antimalarials” (ACS Infect Dis, 2020)
Hit rate of the full screen: of about 68,000 compounds, about 2,700 (4%) showed an effect of 50% or more. This excerpt belongs to a sample that is enriched for strong results.

The compounds below were run on Plasmodium berghei (assay: Screen against P. berghei liver stage (PbLuc), transformed with Luciferase, at 2uM). Details: tested at 2 uM.
Assay type: functional, HepG2
`O=c1[nH]c(NCCCO)nc2c1C1(CCCC1)Cc1ccccc1-2` gave an INHIBITION of 43.82%. `O=C(CS(=O)(=O)c1ccc(Cl)cc1)NC1CCCc2ccccc21` (stereo not drawn) gave an INHIBITION of 44.37%. `Cc1ccc(-c2nc(CN3CCN(S(=O)(=O)N(C)C)CC3)cs2)o1` gave an INHIBITION of 53.12%. For `O=C([C@@H]1C[C@H]2[C@H](CCN2Cc2nccs2)O1)N1CCOCC1`, the INHIBITION was -16.93%. For `O=C(Cc1ccccc1Cl)N1CCN(CC(O)COCCO)CC1` (stereo not drawn), the INHIBITION was -13.06%. In the case of `O=c1[nH]c(NCCO)nc2c1C1(CCCCC1)Cc1ccccc1-2`, the INHIBITION is reported as 53.55%. In the case of `CCN1CCN(c2ncc3c(=O)n(Cc4ccco4)ccc3n2)CC1`, the INHIBITION is reported as -20.72%. With `CCN1CCC(NC(=O)Cn2cc(C)c3ccccc32)CC1` the INHIBITION was -3.38%. With `O=C1CO[C@@H]2CN(Cc3ccncc3)C[C@H]2N1Cc1ccncc1` the INHIBITION was 31.76%. `CCCc1nc(C)cc(NCc2ccc(S(N)(=O)=O)cc2)n1` showed an INHIBITION of -16%. `N#Cc1cccc(OCCN2CCCC2C(=O)N2CCSCC2)c1` (stereo not drawn) gave an INHIBITION of 9.04%. `COc1ccc(CNC(=O)CCc2nnc3ccccn3c2=O)cc1` was tested, and the INHIBITION was 8.41%. Work on `O=C(CCNS(=O)(=O)c1ccc(F)cc1)NCc1ccoc1` yielded an INHIBITION of 12.01%. `CC(=O)N1N=C(c2ccccc2)OC1C(=O)NCCC1=CCCCC1` (stereo not drawn) gave an INHIBITION of 85.54%. Work on `O=C(C1CCCN(C2CCOCC2)C1)N1Cc2ccccc2C1` (stereo not drawn) yielded an INHIBITION of -45.79%. `CS(=O)(=O)NCc1n[nH]c2c1CCN(C(=O)c1ccsc1)C2` was tested, and the INHIBITION was 19.56%. With `CS(=O)(=O)CCc1ncnn1-c1ccc(F)c(Cl)c1` the INHIBITION was 19.38%. For `CC(C)c1nnc2n1CCN(C(=O)CN(C)Cc1ccccc1)C2`, the INHIBITION was -58.05%. In the case of `Cc1n[nH]c(=O)c2c(NC(=O)CN3CCC(C)CC3)oc(C)c12`, the INHIBITION is reported as 26.2%. `O=C1CCC2(CCC(NCc3ccsc3)CC2)N1Cc1ccccc1` (stereo not drawn) was tested, and the INHIBITION was 31.5%. For `CC(C)(C)n1ncc2c1NC(=O)CC2c1cccc(F)c1` (stereo not drawn), the INHIBITION was -10.58%. Work on `O=C(NCc1ccco1)[C@@H]1CC[C@@H]2[C@@H](CCN2CC2CC2)O1` yielded an INHIBITION of 22.89%. Work on `Cn1cc(CN2C[C@H](N3CCOCC3)[C@@H]3OCCC[C@@H]32)cn1` yielded an INHIBITION of -3.36%. For `N#Cc1ccccc1N1CCCN(C(=O)CCc2nccs2)CC1`, the INHIBITION was 63.95%. `CCc1ccccc1CN1CCn2nc(CNC(C)=O)cc2C1` was tested, and the INHIBITION was -31.66%. In the case of `O=C(c1ccoc1)N1CC[C@H]2C[C@@H](c3ccncn3)O[C@@H]2C1`, the INHIBITION is reported as 43.71%. Compound `CC(C)c1cc(C(=O)N[C@@H]2CC[C@@H](Oc3ccccc3)[C@@H]2O)on1` has an INHIBITION of 19.69%. `Cc1cccc(C2(O)CCN(C(=O)c3ccccn3)CC2)c1C` showed an INHIBITION of 14.59%. `CCc1ccc2c(c1)C(CCNC(=O)Cc1ccc(F)cc1)C(=O)N2` (stereo not drawn) was tested, and the INHIBITION was 33.22%. Compound `O=C(Nc1ccccc1)N1C2CCC(O)(CC2)C1CN1CCOCC1` (stereo not drawn) has an INHIBITION of 11.94%. `COc1cc2c(nn1)CCN(Cc1nc(Cc3ccccc3)no1)C2` showed an INHIBITION of 48.93%. `CN(C)c1cc(CNc2cncc(-n3cccn3)n2)ccn1` showed an INHIBITION of -15.92%. `Cn1ccc(C(=O)N2CCC(c3cc(CCO)n(C)n3)C2)n1` (stereo not drawn) gave an INHIBITION of -14.3%. `CCC[C@@H]1CN(Cc2ccccc2-c2ccco2)C[C@H]1NC(C)=O` gave an INHIBITION of 28.19%. Compound `Cc1nc2c(c(N(C)C)n1)CCN(C(=O)c1sccc1S(N)(=O)=O)C2` has an INHIBITION of -22.79%. In the case of `CC(=O)Nc1nc(C(=O)N2CCCC(n3nc(C)cc3C)C2)cs1` (stereo not drawn), the INHIBITION is reported as -45.23%. `NC(=O)CN1CCCN(C(=O)c2ccc(SC(F)F)cc2)CC1` was tested, and the INHIBITION was 2.31%. In the case of `CCOCCN1CCn2c(C)nnc2C1`, the INHIBITION is reported as 58.53%. Work on `Cc1ccccc1N1CCN(C(=O)CCc2nncn2C)C(C)C1` (stereo not drawn) yielded an INHIBITION of -38.81%. With `CCN(CCn1cccn1)Cc1nc(-c2ccc(F)cc2)oc1C` the INHIBITION was -11.66%. `CC(C)(C(=O)N1CCC(C(N)=O)C1)c1ccccc1F` (stereo not drawn) gave an INHIBITION of 60.9%. For `CC(Cn1cccn1)NC(=O)NCCc1cccnc1` (stereo not drawn), the INHIBITION was 10.53%. `CN1CCC(N(C)C[C@H]2CC[C@@H](Cc3ccc4occc4c3)O2)CC1` gave an INHIBITION of -10.59%. For `CNC(=O)c1cccnc1NCc1ccc(Cn2cccn2)cc1`, the INHIBITION was -6.29%. With `Cc1ccccc1N1CCCN(c2ccncn2)CC1` the INHIBITION was 53.45%. `Cc1cccc(C)c1OCCNC(=O)NC(C)c1nncn1C` (stereo not drawn) gave an INHIBITION of 64.53%. Work on `COCC(=O)N1CC[C@]2(O)CCN(C(=O)CCc3ccsc3)C[C@@H]2C1` yielded an INHIBITION of -11.68%. `O=C(O)[C@@H]1CN(C(=O)c2ccc3[nH]nnc3c2)C[C@H]1c1ccccc1` showed an INHIBITION of 39.57%. In the case of `Cc1ccc(CNCC2CNc3cc(C)nn3C2)cn1` (stereo not drawn), the INHIBITION is reported as 4.19%. `CC(C)(C)c1nnc(NCC(=O)N2CCc3sccc3C2)s1` showed an INHIBITION of 33.83%. Compound `CC(=O)N1CCC2(C1)CN(S(=O)(=O)c1ccccc1)C2` has an INHIBITION of 56.76%. With `COc1ccc(CC(=O)N2Cc3nccn3CC(CN(C)C)C2)cc1` (stereo not drawn) the INHIBITION was 35.26%. For `COc1cccc(S(=O)(=O)N2CCCCC2CCN2CCCC2=O)c1` (stereo not drawn), the INHIBITION was 25.51%. `Cc1cccc(S(=O)(=O)N2CC[C@H]3[C@H]2CCN3c2ncccn2)c1` showed an INHIBITION of 29.19%. For `Cn1cc(CCNC(=O)NC2CCS(=O)(=O)C2)cn1` (stereo not drawn), the INHIBITION was 0.3%. `CC(=O)N1CCC(Cc2nccnc2-c2c(C)n[nH]c2C)C1` (stereo not drawn) was tested, and the INHIBITION was 26.14%. `CCN1C[C@H]2CCN(C(C)=O)CC[C@H]2S1(=O)=O` showed an INHIBITION of 59.49%. `CCn1cc(S(=O)(=O)Nc2ccc3[nH]c(C4CCC4)nc3c2)cn1` was tested, and the INHIBITION was -16.18%. For `CCN1CC2(CCN(CC3COCCO3)CC2)OC1=O` (stereo not drawn), the INHIBITION was 65.1%. With `CCNc1ncc(C(=O)NCc2cccc(OC(F)(F)F)c2)cn1` the INHIBITION was -15.83%. With `COc1ccccc1Oc1ncccc1CNC(=O)[C@H](N)CC(C)(C)C` the INHIBITION was 62.39%. In the case of `CS(=O)(=O)Cc1nc(CNc2c(F)cc(F)cc2F)cs1`, the INHIBITION is reported as 1.42%. For `CNC(=O)[C@@H](C1CC1)N1CCC[C@H]1C(=O)NCC(C)C`, the INHIBITION was 40.28%. `O=C(NCC1CCN(c2ncccn2)CC1)c1cnccn1` showed an INHIBITION of 26.66%. Work on `CCc1nccn1-c1cncc(C2CCN(C(=O)COC)CC2)n1` yielded an INHIBITION of 41.98%. With `Cc1cc(Cc2ccccc2F)cc(C2CCCNC2)n1` (stereo not drawn) the INHIBITION was 4.91%. `CCC[C@H]1CN(CCCO)C[C@@H]1NC(=O)Cn1cc(C)cn1` showed an INHIBITION of 3.97%. In the case of `O=c1cc(C2CCNCC2)nc(CCc2ccccn2)[nH]1`, the INHIBITION is reported as 15.92%. In the case of `CC(C)(CO)CCCNC(=O)NC1(C)Cc2ccccc2C1`, the INHIBITION is reported as 29.87%. Work on `Cc1cccc(CN2C[C@@H]3COC[C@]3(CNC(=O)c3ccccc3)C2)n1` yielded an INHIBITION of 59.04%. `O=C(NCCCO)Nc1cccc(Cl)c1F` showed an INHIBITION of -5.28%. With `Cc1noc(CNC2CCCN(Cc3noc(C4CC4)n3)C2)n1` (stereo not drawn) the INHIBITION was 10.53%. With `CC(C)NC(=O)N1CCC2(CC1)[C@@H]1CN(C(=O)N(C)C)C[C@@H]1C(=O)N2C` the INHIBITION was 24.36%. Compound `CCC(=O)Nc1nnc(CCOc2ccc(OC)cc2)s1` has an INHIBITION of -14.16%. Work on `CS(=O)(=O)Cc1ccc(CNc2ncc(C#N)cc2Cl)cc1` yielded an INHIBITION of -35.5%. `COC(=O)CCC(=O)NC1CCCc2cc(OC(F)F)ccc21` (stereo not drawn) was tested, and the INHIBITION was -41.81%. For `CS(=O)(=O)CCC(=O)NC1(c2cccc(C(F)(F)F)c2)CCC1`, the INHIBITION was 61%. `COc1cccc2c1OCC(CNC(=O)CSc1ccccn1)C2` (stereo not drawn) was tested, and the INHIBITION was 33.11%. Work on `Cc1c(C(C)NCC2CCCC2)cnn1-c1ccc(F)cc1F` (stereo not drawn) yielded an INHIBITION of 10.05%. With `O=C(CCOc1cccc(F)c1)N1CCCC1Cn1cccn1` (stereo not drawn) the INHIBITION was 8.37%. `CCOC1CCC2(CCN(C(=O)c3csnn3)CC2)c2ccccc21` (stereo not drawn) was tested, and the INHIBITION was 30.15%. `CCN(Cc1ccco1)C(C)c1nc(C(C)(C)C)no1` (stereo not drawn) was tested, and the INHIBITION was 33.78%. Compound `CC(C)c1ccc(C(CN)N2CCc3sccc3C2)cc1` (stereo not drawn) has an INHIBITION of 11.74%. `COCCC1CN(Cc2cn(CCC(N)=O)c3ccccc23)CCO1` (stereo not drawn) gave an INHIBITION of 26.22%. In the case of `O=C(NCCc1cccs1)N1CCCC1CCCO` (stereo not drawn), the INHIBITION is reported as 8.03%. For `COc1cc(Oc2ncccc2C(F)(F)F)ccc1CN1CCCC1`, the INHIBITION was 66.12%. For `CNc1[nH]nc(N)c1C(=O)Nc1ccccc1`, the INHIBITION was 0.86%. `O=C(C1CC1)N1CCC2(COCc3cnc(N4CCOCC4)nc32)C1` (stereo not drawn) showed an INHIBITION of 29.95%. `CC(C)c1nnc2n1CCN(C(=O)c1cccc(C(F)(F)F)c1)C2` showed an INHIBITION of 15.31%. `CN1CCN(Cc2nnc(C3CCN(CC4CC4)CC3)n2C)CC1` gave an INHIBITION of -0.04%. Compound `CCN(C)C(=O)c1cccc(S(=O)(=O)NCCc2csc(N)n2)c1` has an INHIBITION of 67.22%. `NS(=O)(=O)CCNC(=O)c1nnn(-c2ccccc2)c1C1CC1` was tested, and the INHIBITION was 2.39%. In the case of `Cc1nc(CO[C@@H]2CN(Cc3cccnc3)[C@@H]3COC[C@@H]32)cs1`, the INHIBITION is reported as 55.66%. `Cc1nn(C)c(N2CCOCC2)c1CNCC1CCCN1C` (stereo not drawn) was tested, and the INHIBITION was 53.98%. `CC(C)n1cnnc1CCNCc1cn(CCC(N)=O)c2ccccc12` gave an INHIBITION of -9.3%. `O=C1CCCN1CCCC(=O)N1CCCC(Cc2cccnc2)C1` (stereo not drawn) gave an INHIBITION of -11.81%. `Cc1cc(C(=O)NCc2cnn(C)c2C)nc(N2CCCCCC2)n1` gave an INHIBITION of -5.59%. Work on `Cc1noc(-c2ccc(N3CCCC(C(=O)c4nccn4C)C3)nc2)n1` (stereo not drawn) yielded an INHIBITION of 58.53%. With `O=C(c1ccncc1F)N1CCc2onc(COc3cccnc3)c2C1` the INHIBITION was 54.89%. With `CCc1noc(C(C)N2CCN(Cc3cnc(C)cn3)CC2)n1` (stereo not drawn) the INHIBITION was -1.29%. With `CCS(=O)(=O)N1CCOC2(CCCN(c3ccccn3)C2)C1` (stereo not drawn) the INHIBITION was 29.45%. `Cc1cc(C)c(C(=O)N2CCCC(C(=O)CCc3ccccc3)C2)cn1` (stereo not drawn) gave an INHIBITION of 0.73%. In the case of `Cc1nn(C)cc1C1=NS(=O)(=O)N(C)C(C(=O)Nc2ccc(Cl)cc2)=C1`, the INHIBITION is reported as -13.02%. `Cc1n[nH]c(C)c1CCC(=O)NCC1COc2ccccc2C1` (stereo not drawn) showed an INHIBITION of 11.19%. Work on `CN(C)C(C(=O)N1CCN(CCn2cccc2)CC1)c1ccc(F)cc1` (stereo not drawn) yielded an INHIBITION of 31.51%. `CC(C)c1nccn1C(C)C(=O)NC1CCOCC1` (stereo not drawn) showed an INHIBITION of 1.1%. In the case of `COc1ccccc1C1CCCN1CC(=O)N1CCC(C(N)=O)CC1` (stereo not drawn), the INHIBITION is reported as 50.32%. `Cc1cnc(CN(Cc2cccc(O)c2)CC2CC2)cn1` showed an INHIBITION of -14.45%.
